Experimental findings from PubChem BioAssay are described below.

Experiment [1] is described as follows: yeast TOR pathway RPL19A-GFP modulators, primary screen, cell-based, S. cerevisiae, multiplex flow cytometry (AID 1862; in the data active = percent of DMSO control GFP below about 86%;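 also: lower values mimic rapamycin by blocking the RPL19A rise seen in DMSO cells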). Conditions: S. cerevisiae RPL19A-GFP strain, flow cytometry fluorescence, 3 h; at 10 µM; stronger effect = lower value.
Experiment [2] is described as follows: modulators of MEP2-GFP levels in yeast, primary screen, S. cerevisiae, multiplex flow cytometry (AID 1867;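 active = GFP response, as percent of the DMSO control, above the screen-wide mean plus 3 SD, about 139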;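 also: median GFP channel fluorescence of barcode-gated MEP2-GFP cells measured by flow cytometry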). As to conditions: S. cerevisiae MEP2-GFP strain, 3 h, at 10 µM, stronger effect = higher value, 100% means same as DMSO wells.
Experiment [3] in a line: modulators of CIT2-GFP expression in yeast, primary screen, S. cerevisiae, GFP fusion, multiplex flow cytometry (AID 1870;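 active = percent response above a set limit, the screen-wide mean plus 3 SD, cut at about 130% in these data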;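 also: barcoded CIT2-GFP strain pooled with four other GFP strains with rapamycin as positive control; median GFP fluorescence per well over plate mean of DMSO wells so 100% = DMSO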). Conditions: 3 h, at 10 µM, stronger effect = higher value.
Experiment [4] in a line: modulators of LAP4-GFP expression in yeast, primary screen, S. cerevisiae, multiplex flow cytometry (AID 1873;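 active = GFP signal, as percent of the solvent control, above the screen mean plus 3 SD, about 149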). Conditions: 3 h, at 10 µM, stronger effect = higher value.
Experiment [5] can be described thus: modulators of AGP1-GFP expression in yeast TOR pathway, primary screen, cell-based, multiplex flow cytometry, S. cerevisiae (AID 1887;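 active = GFP signal above the screen-wide mean plus 3 SD, that is over about 124.5% of the solvent control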;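 also: AGP1-GFP fusion strain of S. cerevisiae within a five-strain barcoded multiplex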). Conditions: 3 h, at 10 µM, stronger effect = higher value.
Experiment [6] in a line: RPL19A-GFP modulators, yeast TOR pathway, confirmation, cell-based, S. cerevisiae, flow cytometry, cherry picks, mother/daughter gates (AID 2270;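 active = GFP response below 50% of the DMSO control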). As to conditions: S. cerevisiae RPL19A-GFP strain, 3 h, at 10 µM, stronger effect = lower value, 100 = same GFP as DMSO wells.
Experiment [7] can be described thus: LAP4-GFP expression modulators in yeast, confirmation, cell-based, cherry picks, flow cytometry, mother/daughter gates (AID 2271;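 active = GFP response above 150% of the DMSO control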;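 also: ratio of sample to DMSO plate mean so 100% equals DMSO level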). As to conditions: S. cerevisiae LAP4-GFP strain, 3 h, at 10 µM, stronger effect = higher value, 100 means same as DMSO control.
The nature of experiment [8]: modulators of MEP2-GFP levels in yeast, confirmation, S. cerevisiae, flow cytometry GFP, cherry picks (AID 2272;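 active = GFP response above 150% of the DMSO control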;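 also: ratio of well signal to plate DMSO mean so 100% equals DMSO level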). Conditions: S. cerevisiae MEP2-GFP strain, 3 h, at 10 µM, stronger effect = higher value.
The nature of experiment [9]: modulators of CIT2-GFP expression in yeast, confirmation, S. cerevisiae, GFP fusion, cherry picks, mother/daughter gates (AID 2274;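 active = GFP response above 150% of the DMSO level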). As to conditions: S. cerevisiae CIT2-GFP strain, flow cytometry, 3 h, at 10 µM, stronger effect = higher value.
The nature of experiment [10]: inhibitors of CD8+ T cell-vesicle binding, pilot screen, LFA-1/ICAM-1 modulator project, MLPCN validation set, flow cytometry (AID 2523;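 active = response below a set limit, under 55% cells CD8-positive and vesicle-bound, and CD8 cells' 90th-percentile brightness under 279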;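 as to vesicle binding response: mean PE anti-B7-1 fluorescence of CD8+ cells relative to row control; 100% = QL9-loaded vesicles with DMSO vehicle in the same plate row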). As to conditions: 2C mouse CD8+ T cells, at 7 µM, stronger effect = lower value; double positive events: measured here: CD8+/vesicle+ event percentage.
Experiment [11] concerns the target Regulator of G-protein signaling 16 (Homo sapiens) (UniProt O15492). Nature of the experiment: modulators of RGS–Galpha-o binding, primary screen, biochemical, multiplexed beads, flow cytometry, RGS4/7/8/16/19 (AID 1504).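 Also: fluorescently labeled Galpha-o bound to GDP with aluminium fluoride binding biotinylated RGS beads.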 As to conditions: multiplexed bead flow cytometry, measured here: RGS16 interaction, at 10 µM.
Experiment [12] deals with Regulator of G-protein signaling 19 (Homo sapiens) (UniProt P49795). The experiment is described as above. Conditions: multiplexed bead flow cytometry, measured here: RGS19 interaction, at 10 µM.
Experiment [13] addresses Regulator of G-protein signaling 7 (Homo sapiens) (UniProt P49802). The description is as above. Conditions: multiplexed bead flow cytometry, measured here: RGS7 interaction, at 10 µM.
Experiment [14] addresses Regulator of G-protein signaling 8 (Homo sapiens) (UniProt P57771). The experiment is described as above. As to conditions: multiplexed bead flow cytometry, measured here: RGS8 interaction, at 10 µM.
Experiment [15] can be described thus: disruption of biotin probe capture by avidin, counter-screen for RGS protein interaction modulators, biochemical, flow cytometry, bead-based (AID 1783;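 active = inhibition above 50%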;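 also: median green fluorescence of gated singlet beads compared with DMSO control wells; 0% = DMSO wells and 100% = complete loss of bead fluorescence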). As to conditions: streptavidin beads, fluorescein-biotin binding; at 10 µM, stronger effect = higher value.
The target of experiment [16] is Guanine nucleotide-binding protein G(o) subunit alpha (Homo sapiens) (UniProt P09471). Nature of the experiment: RGS8-Galphao binding modulators, confirmation, biochemical, multiplexed bead flow cytometry, single concentration (AID 1836; in the data active = binding response below about 72% or above about 130%; inactive = in between;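 also: Galphao activated as GDP AlF4 complex before binding bead RGS8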). Conditions: bead-based flow cytometry RGS8-Galphao binding, fluorescence; at 10 µM; actives lie on both sides.
Chain of Guanine nucleotide-binding protein G(o) subunit alpha (Homo sapiens) (P09471 whole entry, looked up): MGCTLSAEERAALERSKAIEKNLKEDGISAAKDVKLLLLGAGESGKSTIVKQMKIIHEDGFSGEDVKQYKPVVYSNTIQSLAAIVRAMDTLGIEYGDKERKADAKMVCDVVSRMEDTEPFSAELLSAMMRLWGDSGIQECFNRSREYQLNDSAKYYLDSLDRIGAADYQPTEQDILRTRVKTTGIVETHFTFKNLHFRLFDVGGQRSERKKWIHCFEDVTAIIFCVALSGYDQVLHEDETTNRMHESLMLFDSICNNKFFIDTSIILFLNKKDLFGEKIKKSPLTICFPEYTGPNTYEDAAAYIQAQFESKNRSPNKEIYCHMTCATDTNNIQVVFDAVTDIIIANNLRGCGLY
The target is the same in experiment [17]. In words: RGS7-Galphao binding modulators, confirmation, biochemical, multiplexed bead flow cytometry, single concentration (AID 1837; in the data active = response below about 75% or above about 130%; inactive = in between;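 also: fluorescent Galphao activated with GDP and aluminum fluoride binding bead-coupled RGS7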). As to conditions: bead-based flow cytometry RGS7-Galphao binding; at 10 µM; actives lie on both sides.
Experiment [18] addresses Regulator of G-protein signaling 16 (Homo sapiens) + Guanine nucleotide-binding protein G(o) subunit alpha (Homo sapiens) (UniProt O15492+P09471). Nature of the experiment: modulators of RGS16-Galphao protein binding, confirmation, biochemical, single concentration, multiplexed bead flow cytometry (AID 1838).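 Also: Galphao activated as the GDP aluminium fluoride complex binding bead-coupled RGS16.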 As to conditions: bead-based flow cytometry, at 10 µM, actives lie on both sides.

Experiment [19] deals with Guanine nucleotide-binding protein G(o) subunit alpha (Homo sapiens) (UniProt P09471). In words: modulators of RGS4-Galphao protein binding, confirmation, biochemical, single concentration, multiplexed bead flow cytometry (AID 1840; in the data active = binding response below about 74% or above about 130%; inactive = in between). Conditions: at 10 µM, actives lie on both sides.
For experiment [20], the target named is Guanine nucleotide-binding protein G(o) subunit alpha (Homo sapiens) + Regulator of G-protein signaling 19 (Homo sapiens) (UniProt P09471+P49795). In words: regulators of RGS19-Galphao binding, confirmation, biochemical, single point, multiplexed bead flow cytometry (AID 1841; in the data active = response below about 50% or above about 160%; inactive = in between;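 also: 100% = no compound control and 0% = blank background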). Conditions: bead-based flow cytometry RGS19-Galphao binding; at 10 µM; actives lie on both sides.
Chain of Guanine nucleotide-binding protein G(o) subunit alpha (Homo sapiens) + Regulator of G-protein signaling 19 (Homo sapiens) (P09471 whole entry, looked up): as above
Chain of Guanine nucleotide-binding protein G(o) subunit alpha (Homo sapiens) + Regulator of G-protein signaling 19 (Homo sapiens) (P49795 whole entry, looked up): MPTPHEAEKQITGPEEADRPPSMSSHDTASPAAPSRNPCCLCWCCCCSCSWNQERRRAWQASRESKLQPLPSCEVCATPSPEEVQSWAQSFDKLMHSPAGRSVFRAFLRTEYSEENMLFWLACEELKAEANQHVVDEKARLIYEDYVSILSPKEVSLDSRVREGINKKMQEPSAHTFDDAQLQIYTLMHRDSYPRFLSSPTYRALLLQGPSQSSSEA

Setting [21] is: measured here: daughter cell gate.
[22] abbreviates: measured here: mother cell gate.
Where [23] appears, read: measured here: daughter cell gate response.
The mark [24] stands for this setting: measured here: mother cell gate response.

SMILES strings stand for the structures. Records with an inconclusive call do not appear. The list shows a part of the results. Calls of active or inactive are those of the source. Rule as the data show it, unless noted: active = response below about 74% or above about 130%; inactive = in between.

Chain of Regulator of G-protein signaling 16 (Homo sapiens) + Guanine nucleotide-binding protein G(o) subunit alpha (Homo sapiens) (O15492 whole entry, looked up): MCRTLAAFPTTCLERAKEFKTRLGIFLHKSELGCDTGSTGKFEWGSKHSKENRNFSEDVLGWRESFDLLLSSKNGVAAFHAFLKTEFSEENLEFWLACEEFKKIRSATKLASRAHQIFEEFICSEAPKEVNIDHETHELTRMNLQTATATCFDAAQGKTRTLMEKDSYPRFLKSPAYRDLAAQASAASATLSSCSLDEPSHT
Chain of Regulator of G-protein signaling 16 (Homo sapiens) + Guanine nucleotide-binding protein G(o) subunit alpha (Homo sapiens) (P09471 whole entry, looked up): as the sequence (P09471 whole entry, looked up) above

On to `C[C@]12CC[C@H]3[C@@H](CCC4=CC(=O)CC[C@@]43C)[C@@H]1CC[C@@H]2C(=O)CO`, for which, in experiment [1], the percent of DMSO control GFP was 93.7% (inactive). The GFP response vs DMSO in experiment [2] is 119% (inactive); in experiment [4], 84.7% (inactive); in [6] it was 97.8% (inactive); in experiment [6] (setting [21]), 95.3%; in experiment [6] (setting [22]), 98.4%; in experiment [8] it was 93.5% (inactive). The percent response of DMSO control in experiment [3] was 102% (inactive). In addition, the GFP response, % of DMSO is 84.3% (inactive) in experiment [5], 91.3% (inactive) in experiment [9], 89.9% in [9] (setting [21]) and 91.2% in experiment [9] (setting [22]). Moreover, the GFP response relative to DMSO was 107% (inactive) in [7], 106% in experiment [7] (setting [23]) and 106% in experiment [7] (setting [24]). The compound also returned a double positive events in [10] of 56.7%. For the same compound, the vesicle binding response in experiment [10] was 201% (inactive).
`COCCNC(=S)N/N=C/c1c(C)[nH]c2ccccc12`: in experiment [11], the RGS16–Galpha-o binding response came to 153%. This compound also registered an RGS19–Galpha-o binding response in experiment [12] of 993%. This compound returned an RGS7–Galpha-o binding response in [13] of 142%. Also, in experiment [14], the RGS8–Galpha-o binding response was found to be 105%. In [15], the inhibition was 0.1% (inactive). The binding response (% of control) in experiment [16] is 105% (inactive); in experiment [19] it was 161% [activator] (active). The results for the response (percent of control binding) in [17] and in experiment [20] were 212% [activator] (active) and 225% (active), respectively. In addition, the response (% of control binding) in experiment [18] is 134% [activator] (active).
Take `CC(C)CC(=O)Nc1ccc2oc(-c3ccncc3)nc2c1`: in experiment [1], the percent of DMSO control GFP was 92.2% (inactive). Besides, the GFP response vs DMSO in [2] is 144% (active); in [4], 82.5% (inactive); in experiment [6], 103% (inactive); in experiment [6] (setting [21]) it was 99.8%; in experiment [6] (setting [22]), 104%; in experiment [8], 97.8% (inactive). In addition, the percent response of DMSO control in [3] was 103% (inactive). Further, the GFP response, % of DMSO in [5] is 83.8% (inactive); in experiment [9] it was 108% (inactive); in [9] (setting [21]), 99.7%; in experiment [9] (setting [22]), 107%. Moreover, the GFP response relative to DMSO in experiment [7] was 98.7% (inactive); in [7] (setting [23]), 98.7%; in experiment [7] (setting [24]) it was 101%. The compound also had a double positive events in experiment [10] of 71.3%. Besides, in experiment [10], the vesicle binding response was 292% (inactive).
For the compound `COc1cc(C2/C(=C(\O)c3ccc4c(c3)CC(C)O4)C(=O)C(=O)N2Cc2ccco2)ccc1O` (stereo not drawn), the RGS16–Galpha-o binding response in experiment [11] is -10.7%. In experiment [12], this compound came in with an RGS19–Galpha-o binding response of 178%. The compound also returned an RGS7–Galpha-o binding response in experiment [13] of 17.7%. In experiment [14], this compound displayed an RGS8–Galpha-o binding response of 12.8%. Also, the inhibition in [15] was 1.5% (inactive). For the same compound, the binding response (% of control) in experiment [16] and in experiment [19] was 106% (inactive) throughout. Further, the response (percent of control binding) in experiment [17] was 110% (inactive); in [20], 106% (inactive). Besides, the response (% of control binding) in experiment [18] was 109% (inactive).
As to `CCCOc1ccc(Cc2c(Cl)nc(SC)nc2NC)cc1`, the inhibition in experiment [15] was -0.2% (inactive). Further, the binding response (% of control) in experiment [16] is 102% (inactive); in experiment [19] it was 101% (inactive). Also, the response (percent of control binding) in [17] was 94.9% (inactive); in experiment [20], 67.1% (inactive). Also, the response (% of control binding) in [18] is 99.9% (inactive).
Take `Cn1c(=O)c(C(=O)NCCO)c(O)c2ccccc21`: the percent of DMSO control GFP in experiment [1] was 103% (inactive). The GFP response vs DMSO in experiment [2] is 105% (inactive); in experiment [4], 104% (inactive); in [6], 101% (inactive); in experiment [6] (setting [21]), 102%; in experiment [6] (setting [22]) it was 103%; in experiment [8] it was 96.2% (inactive). In addition, the percent response of DMSO control in [3] is 103% (inactive). Further, the GFP response, % of DMSO in [5] is 113% (inactive); in experiment [9], 96.9% (inactive); in [9] (setting [21]), 108%; in experiment [9] (setting [22]) it was 97.3%. Moreover, the results for the GFP response relative to DMSO in experiment [7], in experiment [7] (setting [23]) and in experiment [7] (setting [24]) were 87.6% (inactive), 86.4% and 88.7%, respectively. In experiment [10], this compound returned a double positive events of 60.8%. Moreover, the vesicle binding response in [10] is 185% (inactive).
`CCOC(=O)CCP(=O)(O)C(O)(c1ccccc1)c1ccccc1`: the inhibition in experiment [15] is 2.2% (inactive). Moreover, the figures for the binding response (% of control) in experiment [16] and in experiment [19] were 99.3% (inactive) and 100% (inactive), respectively. Besides, the response (percent of control binding) is 101% (inactive) in [17] and 99.5% (inactive) in experiment [20]. In addition, the response (% of control binding) in [18] is 101% (inactive).
